Source: PubChem BioAssay
In the library only some 5.9% were active in any assay of this set; here they are far more common.
ALR inh – blocks human ALR sulfhydryl oxidase activity. inhibition, % (no concentration beside the values). AID 485317. P55789. purified ALR, DTT oxidation, H2O2 HRP-luminol luminescence. actives 3.8% (n = 290,000);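 active = mean replicate inhibition above about 79%, with every replicate also reaching it, limit read from the data; inconclusive = only one of the two criteria met; inactive = mean below limit and not every replicate reaching it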
Target sequence (P55789 whole entry, looked up): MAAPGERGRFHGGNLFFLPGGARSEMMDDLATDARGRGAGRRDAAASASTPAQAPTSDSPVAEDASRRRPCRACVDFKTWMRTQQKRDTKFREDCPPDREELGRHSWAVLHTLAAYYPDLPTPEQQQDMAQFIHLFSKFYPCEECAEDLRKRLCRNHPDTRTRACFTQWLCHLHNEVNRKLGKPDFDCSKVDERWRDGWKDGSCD
Rtt109 Vps75 – blocks Candida albicans Rtt109/Vps75 acetyltransferase activity; purified Rtt109/Vps75, ThioGlo CoA-SH fluorescence, 4 h; Q5AAJ8; inhibition, % at 34.9 µM; actives 0.16% (n = 330,000); AID 540336;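 active = inhibition of at least 50% in every replicate; inconclusive = best replicate reaches 50% inhibition but some replicates fall short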
Target sequence (Q5AAJ8 whole entry, looked up): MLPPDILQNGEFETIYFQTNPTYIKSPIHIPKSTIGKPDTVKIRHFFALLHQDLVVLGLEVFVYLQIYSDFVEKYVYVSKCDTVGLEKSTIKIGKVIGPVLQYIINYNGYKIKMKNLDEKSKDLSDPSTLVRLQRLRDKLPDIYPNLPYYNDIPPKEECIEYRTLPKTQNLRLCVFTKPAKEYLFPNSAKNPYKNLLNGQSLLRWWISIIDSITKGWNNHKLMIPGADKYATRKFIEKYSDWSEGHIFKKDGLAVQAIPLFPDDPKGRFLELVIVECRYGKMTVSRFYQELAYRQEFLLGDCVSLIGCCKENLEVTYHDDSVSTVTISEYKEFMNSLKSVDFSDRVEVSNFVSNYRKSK
PRMT1 FP inh – PRMT1 (human) inhibition, primary screen; Q99873; recombinant PRMT1, activity-based probe fluorescence polarization; inhibition, % at 2.79 µM; actives 1.3% (n = 370,000); AID 652257;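 active = inhibition above about 21% made by adding two undisclosed values, limit read from the data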
ABHD5-PLIN5 inh – inhibitors of human ABHD5-perilipin-5 interaction. actives 0.78% (n = 360,000). Q00G26+Q8WTS1. inhibition, % at 4 µM. Split G. princeps luciferase complementation, luminescence, 4 h;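 active = inhibition above the mean inhibition across every tested compound plus 3 SD, cut at about 22% in these data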
LANA-H2B inh – blocks KSHV LANA binding to histone H2A/H2B; inhibition, % (test concentration not listed); cell-free LANA-H2A/H2B peptide, fluorescence polarization; actives 0.6% (n = 320,000); in the data active = inhibition mostly above about 10%, no sharp cut-off; inactive = mostly below about 6.7%
rCAG RNA binder – binds r(CAG) RNA repeats | r(CAG) RNA repeat, TO-PRO-1 dye displacement fluorescence | inhibition, % at 3 µM | actives 1.3% (n = 370,000) | AID 651821;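 active = inhibition above the plate cutoff, the mean of all test compounds on that plate plus 3 SD, cut at about 35% in these data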;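 note: higher means more dye released from RNA so lower well fluorescence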
PRMT1 inh conf – confirmation of human PRMT1 inhibitors; shares compounds with PRMT1 FP inh; recombinant His-PRMT1, activity-based probe fluorescence polarization; inhibition, % at 2.79 µM; actives 42% (n = 3,300);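 active = mean inhibition across replicates above the hit cutoff derived for the earlier primary screen, cut at about 22% in these data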
A number is an active result; n = inactive; u = inconclusive; x = not tested or not shown; + = active, no number.

SMILES	ALR inh	Rtt109 Vps75	PRMT1 FP inh	ABHD5-PLIN5 inh	LANA-H2B inh	rCAG RNA binder	PRMT1 inh conf
CN1CCN(c2ncnc3c2ncn3[C@H]2CN(Cc3cccnc3)C[C@@H](CO)O2)CC1	x	x	n	n	x	n	x
c1ccc2sc(-n3cc(C4CCCCC4)nn3)nc2c1	x	x	n	n	x	n	x
CCN1CCN(C(=S)c2ccc(O)cc2)CC1	x	n	81	n	n	n	52
Cc1ccc(C(=S)N2CCN(Cc3ccccc3)CC2)s1	n	n	42	n	n	n	53
CC(Sc1nnc(C2CC2)n1C1CC1)C(=O)Nc1cccc(S(=O)(=O)N(C)C)c1 (stereo not drawn)	n	n	37	n	+	n	n
COc1ccc(NC(=O)CSc2nnc(-c3ccncc3)o2)c(OC)c1	n	n	n	n	n	n	x
CN=Cc1sc2ccccc2c1O	n	n	52	n	n	n	27
CCOC(=O)c1c(-c2ccco2)csc1N	n	n	25	n	n	n	n
CCOc1ccccc1NC(=O)CSc1ccc(-c2ccco2)nn1	n	n	25	n	n	n	48
CN(C)c1ccc(C(=O)Nc2nnc(C3=COCCO3)o2)cc1	n	n	n	n	n	n	x
COC(=O)C/C=C/[C@H](C)[C@@H](NC(=O)C(F)(F)F)c1ccccc1Br	x	x	n	x	x	n	x
O=C1CSC(=S)N1/N=C/c1ccc2c(c1)OCCO2	x	n	27.4	n	n	n	n
CN1CCN(C(=S)c2ccc(Br)cc2)CC1	x	n	41	n	n	n	44
O=C(/C=C\c1ccco1)Nc1nc(-c2ccc3ccccc3c2)cs1	n	n	n	n	n	n	x
N#Cc1c(-c2ccco2)c2c([nH]c1=S)CCCC2	n	n	59	n	n	n	25
O=c1sc(/C=N/Nc2ccccc2)c(Cl)n1Cc1ccccc1	n	n	59	n	n	n	n
CC(=O)NCCN=Cc1sc2ccccc2c1O	n	n	40	n	n	n	30
Nc1ccc(Nc2ccccc2)c(S(=O)(=O)O)c1	x	n	37	n	n	n	n
COC(=O)c1c(C(=O)OC)c2c(-c3ccccc3)cc3cccc1n32	x	x	n	n	x	n	x
Oc1c(C=Nc2ccccc2)sc2ccccc12	n	n	59	n	n	n	32
N#CC(=C1NC(=O)c2ccccc21)c1nc2ccccc2n1CCO	x	x	n	n	x	n	x
O=C(O)CC(SCC(=O)Nc1ccc(S(=O)(=O)N2CCCC2)cc1)C(=O)O (stereo not drawn)	100	n	45	n	n	n	39
Cc1ccc(-c2cccc(NC(=O)C3C(C(=O)O)[C@@H]4C=C[C@H]3C4)c2)o1 (stereo partly drawn)	n	n	64.8	n	n	n	n
CCOC(=O)c1c(-c2ccc(OC)cc2)csc1NC(=O)CCN1CCOCC1	n	n	n	n	n	n	x
NC(=O)C1CCN(C2CC(=O)N(c3cccc(F)c3)C2=O)CC1 (stereo not drawn)	n	n	29	n	n	n	n
SMILES	ALR inh	Rtt109 Vps75	PRMT1 FP inh	ABHD5-PLIN5 inh	LANA-H2B inh	rCAG RNA binder	PRMT1 inh conf
N#CC1=C(N)OC2=C(CC/C2=C\c2ccccc2)C1c1ccccc1 (stereo not drawn)	n	n	27	n	n	n	48
COc1cc(OC)cc(C(=O)NC(=S)NCCc2ccccc2)c1	n	n	n	n	n	n	x
O=C1NC(=S)CN1c1ccccc1	n	141	65	n	n	n	60
COc1ccccc1-c1csc(C(C)(O)c2ccccc2)n1 (stereo not drawn)	x	x	n	n	x	n	x
CCCCCCc1c[nH]c2ccc(O)c(-c3ccccc3)c12	x	x	n	x	x	n	x
CC(C)(NC(=O)c1ccccc1)c1nc2ccccc2s1	n	n	59	n	n	n	82
CCN1CCN(C(=S)c2ccc(Br)cc2)CC1	n	n	36	n	n	n	35
Cc1ccc(CNC(=O)c2c(-c3ccccc3)sc3ccccc23)o1	n	n	39	n	n	n	n
O=C(CS(=O)(=O)c1ccccc1)Nc1ncc([N+](=O)[O-])s1	n	n	n	n	n	n	x
N#CCCN(Cc1ccccc1)C(C(=O)NC1CCCCC1)c1cc2ccccc2o1 (stereo not drawn)	x	x	n	n	x	n	x
O=C(CSC1=NCCS1)NC(c1ccccc1)c1ccccc1	x	n	58	n	n	n	66
CCOC(=O)C1=CCN(S(=O)(=O)c2ccc(Br)cc2)C1c1ccc(C)cc1 (stereo not drawn)	x	x	n	n	x	n	x
O=C1CSC(=S)N1/N=C/c1cccnc1	x	n	48.0	n	n	n	n
O=C1CC(N2CCN(c3ccc(O)cc3)CC2)C(=O)N1Cc1cccs1 (stereo not drawn)	99	n	49	n	n	n	n
Cc1cccc(C(=O)NCC(c2ccco2)N2CCc3ccccc32)c1 (stereo not drawn)	n	n	n	n	n	n	x
CCOC(=O)[C@]12CCCC=C1N(Cc1cccc3ccccc13)C(=O)[C@H](CC(=O)NCc1ccc(OC)c(OC)c1)C2	x	x	n	n	x	n	x
COc1ccc(N2CCN(CCNS(=O)(=O)c3ccccc3[N+](=O)[O-])CC2)cc1	x	x	n	x	x	n	x
O=C(CSC(=O)c1ccccc1)Nc1ccccc1F	x	n	29	n	n	n	26
O=c1cc(CO)oc(C(Nc2ccccn2)c2ccc(C(F)(F)F)cc2)c1O (stereo not drawn)	n	n	n	n	n	n	x
C[C@H](c1ccccc1)N1C[C@@H](COCc2ccccc2)Oc2cccc(N3CCCC3)c2S1(=O)=O	x	x	n	x	x	n	x
O=C(O)[C@H](Cc1ccccc1)NC(=O)[C@H]1O[C@@H](n2ccc(=O)[nH]c2=O)[C@H](O)[C@@H]1O	x	x	n	x	x	n	x
CCOc1cccc(N2C(=O)CC(N3CCC(C(N)=O)(N4CCCCC4)CC3)C2=O)c1 (stereo not drawn)	n	x	40	n	n	n	n
COc1cccc(CNc2nc3cc(-c4cccc(C(=O)NCCO)c4)sc3c(=O)n2C)c1	x	x	n	n	x	n	x
O=C(CSC1=NCCS1)NC(NC(=O)CSC1=NCCS1)c1ccccc1	n	n	26	n	16	n	n
CC(C)C[C@H]1CNC(=O)C(=O)N1C[C@@H]1CCCN1C[C@H](Cc1ccccc1)N1C[C@H](CC(C)C)N(CC2CCCCC2)C(=O)C1=O	x	x	n	x	x	n	x
COCC(=O)Nc1ncc(S(=O)(=O)c2ccc([N+](=O)[O-])cc2)s1	n	n	n	n	n	n	x
Oc1ccc(CNc2cccc(F)c2)c2cccnc12	x	x	63	x	x	x	48
CCn1c(C)nc2cc(C(=O)N/N=C(\C)c3ccc(N4CCOCC4)cc3)ccc21	n	n	n	n	n	n	x
